Consider 112 compounds from PubChem BioAssay AID434958 (Southern Research Specialized Biocontainment Screening …, 2010).

Molecules are shown by their SMILES. Out of some 1,200 compounds screened, about 400 (33%) were called active. The rule behind the calls is not given here. Only a sample is shown. Measured potencies and affinities stand elsewhere.

This test can be described thus: mammalian cell cytotoxicity, dose response, cytotoxicity control (AID 434958).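 Note: cells exposed to compound for 72 hours before readout.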 To be noted: cytotoxicity counter-screen; series mostly up to 40 µM.
Turning to `c1ccc(-c2noc(-c3cccc4ccccc34)n2)cc1`, the call was inactive.
The result for `O=C(CC(=O)c1ccccc1)Nc1ccc2c(c1)OCCO2` reads “inactive”; that for `Cc1ccc(CC(=O)Nc2nc3ccccc3[nH]2)cc1C`, “inactive”; that for `O=C(Cc1ccccc1Cl)Nc1nc2ccccc2[nH]1`, “inactive”.
The result for `COc1ccc2sc(-c3ccc(N(C)C)cc3)c(C#CC(C)(C)O)c2c1` reads “inactive”.
Turning to `CSc1nnc(C)c(/C=C/Nc2ccc(Cl)cc2)n1`, the compound was classed as inactive.
The result for `Cn1cc(C(=O)N/N=C/C(Br)=C\c2ccccc2)ccc1=O` reads “inactive”.
Regarding `CCOc1cc(C(=O)N2CCC(CC3CC(c4ccccc4)=NO3)(C(=O)NCc3ccc(OC)cc3)CC2)cc(OCC)c1OCC` (configuration not stated), the call was inactive.
For the compound `CC/C(=N\NC(=S)NC(C)C)c1ccc(OC)c(OC)c1`, the compound was called inactive.
Consider `c1ccc(-n2c3ccccc3c3ccccc32)cc1`, for which the call was inactive.
The result for `C/C(=N\NC(=O)c1cccc(Cl)c1)c1cccc(NC(=O)C(C)C)c1` reads “inactive”.
Consider `CC(C)C[C@H](NC(=O)c1nc[nH]c1C(=O)N1CCN(C(=O)OC(C)(C)C)CC1)C(=O)OCc1ccccc1`, for which the result was inactive.
For `CSc1cccc(NC(=O)c2ccc(Cl)nc2)c1`, the compound was classed as inactive.
The result for `O=C(N[C@@H](Cc1ccccc1)C(=O)CCl)OCc1ccccc1` reads “inactive”; that for `O=C1CC(Nc2ccc(N3CCOCC3)cc2)C(=O)N1C1CCCCC1` (configuration not stated), “inactive”.
Take `O=C(O)CCN1C(=O)/C(=C/c2ccc(-c3nc4ccccc4s3)o2)SC1=S`: the outcome was inactive.
For the compound `COc1ccc(-c2cc3nc(C)cc(N4CC(C)CC(C)C4)n3n2)cc1` (configuration not stated), the compound was called inactive.
As to `C/C(CC(=O)Nc1c(C)cc(C)cc1C)=N\NC(=O)c1cnccn1`, the call was inactive.
The result for `O=C(OCC(=O)N1CCc2ccccc21)c1ccc(Cl)nc1` reads “inactive”.
Regarding `Cc1cc(NC(=O)CCS(=O)(=O)c2nc(-c3ccccc3)cc(C(F)(F)F)n2)no1`, the outcome was inactive.
Regarding `CC/C(=N\NC(=O)c1ccc(N(C)C)cc1)c1ccccc1`, the result was inactive.
Consider `O=C(COn1nnc2ccc(Cl)cc21)NC12CC3CC(CC(C3)C1)C2`, for which the call was inactive.
The result for `CCc1ccc(NC(=O)C2C3/C=C\CCCCC32)cc1` (configuration not stated) reads “inactive”.
The result for `CCOC(=O)/C=C/c1ccc2c(c1)S(=O)(=O)N(Cc1ccc(OC)cc1)[C@H]2CC(=O)OCC` reads “inactive”; that for `O=C(COC(=O)C1=COCCO1)Nc1ccc2c(c1)OCO2`, “inactive”.
Take `CCOC(=O)c1c(C)[nH]c(N=Nc2ccccc2Cl)c1C`: the compound was called inactive.
Turning to `COCCCNCCOCCOc1ccc(C)cc1Br`, the outcome was inactive.
For the compound `COc1cccc(NC(=S)Nc2cc(C)cc(C)n2)c1`, the compound was classed as inactive.
As for `O=C(O)c1cc(-c2ccco2)nc2ccc(Br)cc12`, the result was inactive.
The result for `CN(C)S(=O)(=O)n1cc(/C=C(\NC(=O)c2ccccc2)C(=O)NCCN2CCOCC2)c2ccccc21` reads “inactive”.
The result for `CCOC(=O)c1ccc(N2CN(CCc3ccccc3)CNC2=S)cc1` reads “inactive”; that for `CC(C)(C)c1nnc2sc(SCC(=O)c3cccs3)nn2c1=O`, “inactive”; that for `CCCn1nc(NC(=O)c2ccco2)c2cc3cc(C)ccc3nc21`, “inactive”.
The result for `CNC(=O)COC(=O)c1ccccc1NC(=O)c1ccco1` reads “inactive”; that for `COc1ccc(NC(=O)CCc2ccccc2)cc1NC(=O)c1ccco1`, “inactive”; that for `C=CCOc1ccc(C2N3CC4(C)CN2CC(CCC)(C3)C4=O)cc1` (configuration not stated), “inactive”.
For `CC(C(=O)Nc1nc2ccccc2[nH]1)N1C(=O)C2CC=CCC2C1=O` (configuration not stated), the outcome was inactive.
For the compound `CCC(=O)NC(=S)Nc1ccc(-c2nc3ccccc3s2)cc1`, the compound was called inactive.
Consider `CCOc1ccc(S(=O)(=O)n2nnc3ccccc32)cc1C(C)C`, for which the call was inactive.
As for `COC(=O)c1c(-c2ccc(OC)cc2)oc2ccc(-c3cc(OC)c(OC)c(OC)c3)cc12`, the call was inactive.
The result for `O=C(NCCC1=CCCCC1)NC1CCCCC1` reads “inactive”; that for `CCC1CCCCN1C(=O)CSc1nnc(-c2ccc(Cl)s2)o1` (configuration not stated), “inactive”.
Take `O=C(NCc1ccco1)c1cc2n(n1)C(C(F)(F)F)CC(c1ccc(F)cc1)N2` (configuration not stated): the result was inactive.
For `O=C(CN1CCN(c2ccccn2)CC1)Nc1ccc(Cl)c(C(F)(F)F)c1`, the compound was classed as inactive.
`N#Cc1ccc(NC(=O)COC(=O)C2=COCCO2)cc1`: the compound was called inactive.
Regarding `CCOC(=O)c1c(C)oc2c1c(CN1CCN(C(=O)OCC)CC1)c(O)c1ccccc12`, the result was inactive.
The result for `COc1cc2c(cc1OC)C(c1ccccc1)CC2=O` (configuration not stated) reads “inactive”; that for `Cc1ccccc1Cn1cc(NC(=O)CSc2nc3c(c(C(F)(F)F)n2)CCc2ccccc2-3)cn1`, “inactive”; that for `CCO[C@H]1OC(C(=O)NCc2nc3ccccc3[nH]2)=C[C@@H](c2cn(C(C)=O)c3ccccc23)[C@@H]1CCCO`, “inactive”.
On to `CCCc1c(C)nc2c(OC)cccc2c1SCC(=O)O`, for which the compound was classed as inactive.
Take `O=C(O/N=C\c1ccc(N2CCCCC2)c([N+](=O)[O-])c1)c1c(F)cccc1F`: the compound was classed as inactive.
The result for `c1ccc2c(c1)Cn1nc(Cc3nc4c(s3)CCCC4)nc1-2` reads “inactive”.
`COc1ccc2nc(NC(=O)NC3CCCCC3)sc2c1`: the call was inactive.
As for `CC(=O)c1ccc(N2CCN(c3ncc(C(F)(F)F)cc3Cl)CC2)cc1`, the compound was called inactive.
As for `O=C(Nc1ccc(Cl)cc1F)c1cccc2ccccc12`, the outcome was inactive.
Turning to `CCc1ccccc1NC(=O)CNC(=O)c1cc(C2CC2)nn1-c1ccccc1`, the result was inactive.
The result for `O=C(NCc1ccc2c(c1)OCO2)Nc1ccc2ccccc2c1` reads “inactive”.
Take `CCN(CC)C(=O)CSc1nnc2nnc3cc(OC)ccc3n12`: the outcome was inactive.
The result for `CN1C/C(=N\S(=O)(=O)c2ccccc2)N(C)C1=O` reads “inactive”.
Turning to `Cn1cccc1/C=C1/C(=O)NC(=O)N(Cc2ccc(F)cc2)C1=O`, the outcome was inactive.
Regarding `COCCNC(=S)N/N=C1\CC(C)CC(C)(C)C1` (configuration not stated), the compound was classed as inactive.
`CC(=O)Nc1cccc(-n2nnc(SCC(=O)Nc3ccc(F)c(Cl)c3)n2)c1`: the call was inactive.
The result for `COC(=O)CN1C(CN2CCOCC2)=Nc2ccc(Br)cc2C1c1ccccc1` (configuration not stated) reads “inactive”; that for `CSc1ccc(/C=C/C(=O)Nc2ccccc2)cc1`, “inactive”; that for `CCOc1ccc(N2C(=O)CC(N)C2=O)cc1` (configuration not stated), “inactive”.
Consider `O=C(NC1CCCCCCC1)c1ccc(Br)cc1`, for which the compound was classed as inactive.
`CCCC(C)NC(=O)c1ccc(OCc2ccc(Cl)cc2)c(OC)c1` (configuration not stated): the compound was called inactive.
For the compound `Cc1ccc(C)c(N2CCN(C3CCCC(C)C3)CC2)c1` (configuration not stated), the outcome was inactive.
The result for `O=C(Nc1ccc(Cl)cc1)C1CC2CCCC(C1)C2=O` (configuration not stated) reads “inactive”; that for `Cc1ccc(NC(=O)CSc2n[nH]c(-c3ccco3)n2)cc1`, “inactive”; that for `CCCC(C(=O)N1CCOCC1)N1C(=O)C2C3C=CC(C3)C2C1=O` (configuration not stated), “inactive”.
The result for `Cc1c(C(=O)c2ccccc2)oc2ccc3ccccc3c12` reads “inactive”; that for `Cc1ccc(C(=O)Nc2c(C)cc(C)c3cccnc23)cc1`, “inactive”.
Regarding `COCCOC(=O)c1c(C)oc2ccc(OC(=O)c3c(OC)cccc3OC)cc12`, the call was inactive.
The result for `COc1ccc(-c2c(-c3ccsc3)oc3ccc(N4CCOCC4)cc23)cc1` reads “inactive”; that for `Cc1nn(C)c(C)c1C1C(C#N)=C(N)OC2=C1C(=O)CCC2` (configuration not stated), “inactive”.
The result for `Cc1cccnc1NC(=O)c1cc2ccccc2oc1=O` reads “inactive”.
The result for `Cc1ccc(C)c(NC(=O)C2Cc3ccccc3CN2C(=O)OCc2ccccc2)c1` (configuration not stated) reads “inactive”.
For `CNc1ccccc1NC(=O)C1CCCN1C(=O)OCc1ccccc1` (configuration not stated), the result was inactive.
The result for `O=C(NC(=S)N1CCOCC1)c1ccc([N+](=O)[O-])cc1` reads “inactive”.
Turning to `NC(=O)CN1C(=O)C(O)(CC(=O)/C=C\C=C\c2ccccc2)c2ccccc21` (configuration not stated), the result was inactive.
The result for `C=CCC(Nc1ccccc1)C12C=CC(O1)C(C(=O)OC)=C2C(=O)OC` (configuration not stated) reads “inactive”; that for `COc1ccc2ccccc2c1/C=N/NC(=O)c1cccc(C)c1`, “inactive”; that for `COc1cc(C(=O)N/N=C/c2ccc(OC(=O)c3cccc(C)c3)cc2)ccc1O`, “inactive”.
The result for `Cc1ccccc1NC(=O)/C(C#N)=C\c1cc(C)n(-c2ccc(C(=O)O)cc2)c1C` reads “inactive”.
With `Cc1cc(C)c(OCC(=O)Nc2nc3ccccc3[nH]2)c(C)c1`, the compound was classed as inactive.
On to `O=C(COc1ccc2ccccc2c1)Nc1nc2ccccc2[nH]1`, for which the result was inactive.
The result for `Cc1ccc(SCc2c(C#N)c3ccccc3n2C)cc1` reads “inactive”.
For the compound `Clc1ccc(Cn2cc(/C=N/n3cnnc3)c3ccccc32)cc1`, the compound was classed as inactive.
With `Nc1nc(Sc2ncccc2[N+](=O)[O-])n[nH]1`, the outcome was inactive.
The result for `Cc1nnnn1/C(=C\c1ccccc1)C(=O)OCC(=O)NC1CCCCC1` reads “inactive”.
The result for `CCOC(=O)CNC(=O)CSc1ncnc2c1cnn2Cc1ccccc1` reads “inactive”; that for `Cc1cc(C)n(-c2nc3ccccc3c(=O)n2OCC(=O)N(C)C)n1`, “inactive”; that for `CC1CCN(C(=S)NC(=O)c2ccccc2)CC1`, “inactive”.
The result for `CCc1cc2c(=O)nc3n(c2s1)Cc1ccccc1/C3=C(/O)c1ccc(F)cc1` reads “inactive”; that for `CCCSc1nnc(NC(=O)c2sc3nc(-c4cccs4)ccc3c2N)s1`, “inactive”.
As for `CCC(CC)c1nnc(NC(=O)c2cc(-c3ccccc3)nc3ccccc23)s1`, the result was inactive.
The result for `COc1cc(OC)c(OC)cc1/C=C1\CCC(C2CCCC2)C1=O` (configuration not stated) reads “inactive”; that for `O=C(NCc1ccc2c(c1)OCO2)C(=O)NC1CCCCC1`, “inactive”; that for `CCCCn1nc2cc(C(=O)NCC34CC5CC(CC(C5)C3)C4)ccc2c1OCC`, “inactive”.
The result for `O=C(CSc1nnc(-c2ccncc2)o1)c1cccc([N+](=O)[O-])c1` reads “inactive”; that for `O=C(OCC(=O)c1c[nH]c2ccccc12)c1cccc([N+](=O)[O-])c1`, “inactive”; that for `O=C(Cn1nnc2c(cnn2-c2ccccc2)c1=O)N1CCN(c2ccccc2F)CC1`, “inactive”.
`CCOC(=O)c1nn(-c2ccc(Cl)cc2)cc1O`: the compound was classed as inactive.
`CCN(CCNC(=O)Nc1ccc(Cl)cc1)c1ccccc1`: the result was inactive.
As for `S=c1nccc(-c2ccc3c(c2)CCO3)[nH]1`, the result was inactive.
The result for `Cc1ccc(C(=O)Nc2nc3ccccc3s2)s1` reads “inactive”.
The result for `CC(=O)Nc1scc(C)c1-c1nc2ccccc2s1` reads “inactive”; that for `O=C1S/C(=C\C=C\c2ccco2)C(=O)N1c1ccccc1`, “inactive”; that for `O=C1CS/C(=N/N=C2C3CC4CC(C3)CC2C4)N1`, “inactive”.
Regarding `NC(=S)N/N=C/c1ccc(/C=N/NC(N)=S)cc1`, the compound was called inactive.
The result for `CCOC(OCC)c1cn(Cc2ccc3c(c2)C(=O)c2ccccc2C3=O)nn1` reads “inactive”.
